Data on seven compounds can be found in PubChem BioAssay (NCATS).

A short description of assay [1]: Cytometric Cell-Based qHTS for Inhibitors of the mTORC1 Signaling Pathway in MEF (Tsc2-/-, p53-/-) Cells (AID 2660).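 Further: Tsc2 and p53 null MEFs carrying empty vector with compound for 24 h; percent of cells above a phospho-rpS6 to PI ratio cutoff in each well; series mostly up to about 38 µM.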 The method, boiled down:
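Cells are plated, treated with compound for 24 hrs at 37 degree Celsius, then fixed, blocked and immunostained for phospho-rpS6 Ser235/236. Propidium iodide counterstain follows. Per-well % positive cells is derived from the PI-normalized phospho-S6 signal.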
Background: In qHTS, concentration-response curves come from the screen itself.

Assay [2] is described as follows: High Content Imaging Cell-Based qHTS for Inhibitors of the mTORC1 Signaling Pathway in MEF (Tsc2-/-, p53-/-) Cells (AID 2666).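 Further: percent of cells scored positive for phospho-rpS6 Ser235/236 immunostaining by imaging.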 An outline of the steps: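 Cells were plated, dosed with compound after 24 hrs, and incubated another 24 hrs at 37 degree Celsius. Fixed cells were immunostained for phospho-rpS6 Ser235/236 and counterstained, and the normalized signal was scored as % active cells against rapamycin and DMSO controls.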

A short description of assay [3]: High Content Imaging Cell-Based qHTS for Inhibitors of the mTORC1 Signaling Pathway in MEF Cells (AID 2667).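 Further: Tsc2-/- p53-/- MEFs stably re-expressing wild-type Tsc2 exposed 24 h; series mostly up to about 38 µM.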 The method, boiled down: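 Immunofluorescence for rpS6 phosphorylation in MEFs of Tsc2-/-, p53-/- background rescued with WT Tsc2. Compound exposure lasted 24 hrs. Inhibition was scored against rapamycin-treated control wells.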
Assay [4] can be described thus: Cytometry Cell-Based qHTS for Inhibitors of the mTORC1 Signaling Pathway in MEF cells (AID 2668).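 Further: Tsc2-/- p53-/- mouse embryonic fibroblasts stably re-expressing wild-type Tsc2; percent cells positive for phospho-rpS6 Ser235/236 relative to propidium iodide stain; series mostly up to about 38 µM.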 The method, boiled down: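 Tsc2-/-, p53-/- MEFs re-expressing WT Tsc2; cpd 24 hrs, 37 degree Celsius; PFA fix, Alexa-488 p-rpS6 (Ser235/236) Ab 2 hrs RT, PI counterstain; Acumen 488nm scan; p-S6/PI ratio → % positive cells; PI count = viability.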
The nature of assay [5]: Validation screen for small molecules that induce DNA re-replication in MCF 10A normal breast cells (AID 463097). Further: nearly all actives have a fitted effect of over 60% in size. Further: potency means the concentration at half of the fitted maximal effect. The method, boiled down:
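Image-based qHTS: normal breast cells are incubated with compound for 48 hr, stained with Hoechst, and scanned for total nuclear fluorescence. Compounds raising the fraction of nuclei with elevated DNA content count as re-replication inducers.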

Assay [6] deals with Ubiquitin carboxyl-terminal hydrolase 2 (Homo sapiens) (UniProt O75604). The assay can be described thus: qHTS Validation Assay for Inhibitors of Ubiquitin-specific Protease USP2a Using CHOP2 as the Reporter (AID 463106). An outline of the steps:
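10nM USP2 core + cpd, 30min RT; add 25nM Ub-CHOP2/25nM substrate; 60min RT; FI 485/531nm. Buffer Tris pH 8.0, CaCl2, BME, CHAPS. Norm. to NEM = 100% inhibition; time-zero read flags fluorescent artifacts.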

Assay [7] deals with DNA polymerase III PolC-type (Bacillus subtilis (strain 168)) (UniProt P13267). The assay can be described thus: qHTS Validation Assay for the Inhibitors of DNA Replication in Gram-Positive Bacteria (AID 485295).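 Further: reconstituted holoenzyme with PolC plus beta clamp SSB and primase; PicoGreen fluorescence of double-stranded DNA made on primed circular M13 template; series mostly up to about 57 µM.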 An outline of the steps:
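First, compound is mixed with the reconstituted replication complex and held at room temperature. Next, circular single-stranded M13Gori with nucleotides starts synthesis. Finally, PicoGreen in EDTA halts the reaction and stains double-stranded product for fluorescence reading.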

Assay [8] concerns the target Tumor susceptibility gene 101 protein (Homo sapiens) (UniProt Q99816). Description: qHTS Validation Assay for Iinhibitors of HIV-1 Budding by Blocking the Interaction of PTAP/TSG101 (AID 485342; calls by dose curve). An outline of the steps: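 Binding of a FITC-tagged PTAP-motif peptide (50 nM) to the Tsg101 binding domain (10 uM) is monitored by fluorescence polarization. Compounds are pin-delivered before peptide addition, and incubation runs 20 min at room temperature.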

For assay [9], the target named is Beta-2 adrenergic receptor (Homo sapiens) (UniProt P07550). The assay can be described thus: qHTS validation assay of beta-arrestin-biased ligands of beta2-adrenergic receptor (AID 485366). The method, boiled down:
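Values derive from curve-fitted %Activity of a luminescent beta-arrestin recruitment reporter; compounds tested up to 46 microM on Tango cells for 18 hr at 37 degrees C, 5% CO2.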

Assay [10] concerns the target ATP-dependent 6-phosphofructokinase (Trypanosoma brucei brucei) (UniProt O15648). The assay can be described thus: qHTS Validation Assay to Find Inhibitors of T. brucei phosphofructokinase (AID 485368). An outline of the steps:
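Enzyme reaction in triethanolamine buffer pH 8.0 with 5 mM MgCl2, 0.01% Tween20 and 0.1% BSA; PFK 1.25 nM, F6P 0.5 mM, ATP 0.1 mM, 45 min RT. ADP quantified by ADP-Glo.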

Assay [11] in a line: Quantitative high throughput screen for delayed death inhibitors of the malarial parasite plastid, 96 hour incubation (AID 488745).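 Further: luciferase-expressing P. falciparum in erythrocytes at 2% hematocrit and 0.1% parasitemia; series mostly up to about 29 µM; nearly all actives have a fitted effect of over 70% in size.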 The method, boiled down: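 Growth of reporter-bearing P. falciparum in red cells is measured after 96 h with compound, covering two erythrocytic cycles. Luminescence from the integrated luciferase serves as the growth signal.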
Assay [12] can be described thus: Quantitative high throughput screen for delayed death inhibitors of the malarial parasite plastid, 48 hour incubation (AID 488752). Further: nearly all actives have a fitted effect of over 65% in size. The method, boiled down: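 One parasite generation (48 h, 37 C, 5% CO2) of luciferase-reporter P. falciparum in erythrocytes is run with test compound; decreased luminescence indicates inhibited growth.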
Assay [13] concerns the target Thioredoxin reductase 1, cytoplasmic (Rattus norvegicus) (UniProt O89049). The assay can be described thus: qHTS Assay for Substrates of Mammalian Selenoprotein Thioredoxin Reductase 1 (TrxR1) (AID 488772).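 Further: NADPH fluorescence in the first read after selenite addition and not the 8 min delta; series mostly up to about 57 µM; a drop in NADPH fluorescence below the no-compound background marks a TrxR1 substrate.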 The method, boiled down: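 Quantitative HTS in Tris-HCl buffer at pH 7.5 with EDTA and Tween-20, using rat TrxR1, 400 uM NADPH and 400 uM selenite (final). A fall in initial NADPH fluorescence relative to background marked substrate behaviour.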

Assay [14] has the same target. The assay can be described thus: qHTS Assay for Inhibitors of Mammalian Selenoprotein Thioredoxin Reductase 1 (TrxR1) (AID 488773).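 Further: drop in NADPH fluorescence over an 8 min run after selenite addition; series mostly up to about 57 µM; nearly all actives have a fitted effect of over 40% in size.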 The conditions noted are these: Potency: inhibition. The method, boiled down:
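Steps: enzyme (90 nM) plus NADPH (400 uM final), 5 min at ~22 deg C; compound added, 15 min; selenite (400 uM final) added; fluorescence followed for 8 min. Concentration-response curves derived from the normalized delta values.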

The target in assay [15] is Flap endonuclease 1 (Homo sapiens) (UniProt P39748). Description: qHTS Validation Assay for the Inhibitors of Human Flap endonuclease 1 (FEN1) (AID 488816). The method, boiled down:
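Readings taken at 0 and 15 min after starting the reaction with 50 nM (final) substrate supplied the signal. Compounds had first sat with 10 nM FEN1 reagent for 15 min at room temperature. Values come from Hill-equation concentration-response fits.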

Assay [16] has as its target M-phase phosphoprotein 8 (Homo sapiens) (UniProt Q99549). Description: qHTS Validation Assay for Inhibitors for MPP8 Chromodomain Interactions with Methylated Histone Tails (AID 488949).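 Further: 50 nM MPP8 with 50 nM peptide preformed then compounds added for 30 min; AlphaScreen signal from MPP8 chromodomain bound to biotinylated H3K9me3 peptide; top concentration of the series differs between compounds; nearly all actives have a fitted effect of over 55% in size.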 The method, boiled down:
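50 nM MPP8 + 50 nM b-H3K9me3 peptide, PBS pH 7.4/0.01% Tween-20, 30 min RT; + cpd 30 min RT; + AlphaScreen donor/Ni-chelate acceptor beads 10 ug/mL final, 30 min dark; luminescence read.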

Assay [17] addresses Chromobox protein homolog 1 (Homo sapiens) (UniProt P83916). The assay can be described thus: qHTS Validation Assay for Inhibitors of HP1-beta Chromodomain Interactions with Methylated Histone Tails (AID 488953).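 Further: loss of AlphaScreen luminescence from HP1-beta binding biotinylated H3K9me3 peptide; series mostly up to about 110 µM; nearly all actives have a fitted effect of over 50% in size.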 The method, boiled down: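 Measured as loss of AlphaScreen luminescence from streptavidin donor and nickel acceptor beads (10 ug/mL final) bridging HP1-beta and biotin-H3(1-18)K9me3, each 50 nM. Compounds met the preassembled complex for 30 min at RT.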

Assay [18] addresses Methanococcus maripaludis chaperonin (MmCpn) (UniProt Q6LX38). The assay can be described thus: High-Throughput Screening for Modulators of Cytosolic Chaperonin Activity: MmCpn Primary Screen (AID 488978).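 Further: 50 nM MmCpn enzyme hydrolysing 30 µM ATP at 37 °C.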 An outline of the steps: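 Steps: chaperonin 50 nM final; add compound, 5 min RT; start with ATP, 30 uM final; hold 10 min at 37C; add ADP Transcreener HTRF reagent, 5 min; read ex 320, em 590 and 665 nm.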

Assay [19] is described as follows: qHTS Validation Assay to Find Inhibitors of Chronic Active B-Cell Receptor Signaling (AID 485345; active means well fitted curve in the direction sought with a large enough effect in the main read-out, with a control signal flat, not every such curve was filed as active). The method, boiled down: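 Read-out: ratio of filter-corrected green (IkappaBalpha fusion) to red (native) luciferase signal in doxycycline-induced TMD8 cells after 4 h at 37C. Titration spanned 46 uM–3 nM; Data were normalised to basal cells and 10 uM MG-132 wells.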

Results filed as inconclusive are left out. Active and inactive are the calls of the source. Unless noted, the call rests on the fitted dose curve; in most records, active means well fitted curve in the direction sought with a large enough effect; inconclusive means small, poorly fitted or top-dose-only effect, or another doubt; inactive means no such curve, though single readings can be large; an effect the other way counts as inactive or inconclusive.

Ubiquitin carboxyl-terminal hydrolase 2 (Homo sapiens), sequence (O75604 whole entry, looked up): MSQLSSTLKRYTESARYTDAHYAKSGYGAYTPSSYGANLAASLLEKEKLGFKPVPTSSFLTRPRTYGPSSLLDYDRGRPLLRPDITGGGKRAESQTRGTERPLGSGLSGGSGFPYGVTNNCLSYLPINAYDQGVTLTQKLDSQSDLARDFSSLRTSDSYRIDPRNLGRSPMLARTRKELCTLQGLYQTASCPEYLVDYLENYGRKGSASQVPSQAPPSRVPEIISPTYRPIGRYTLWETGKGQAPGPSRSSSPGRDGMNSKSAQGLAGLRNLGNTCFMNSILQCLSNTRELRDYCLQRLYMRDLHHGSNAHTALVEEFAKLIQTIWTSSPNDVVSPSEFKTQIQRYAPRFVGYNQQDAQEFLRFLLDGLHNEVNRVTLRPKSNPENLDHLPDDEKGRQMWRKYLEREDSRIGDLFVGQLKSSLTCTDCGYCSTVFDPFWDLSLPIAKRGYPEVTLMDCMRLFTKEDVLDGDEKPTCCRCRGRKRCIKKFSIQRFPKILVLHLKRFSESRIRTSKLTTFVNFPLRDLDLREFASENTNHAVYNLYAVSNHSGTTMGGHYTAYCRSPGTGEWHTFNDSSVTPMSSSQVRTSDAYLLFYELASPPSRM
Chromobox protein homolog 1 (Homo sapiens), sequence (P83916 whole entry, looked up): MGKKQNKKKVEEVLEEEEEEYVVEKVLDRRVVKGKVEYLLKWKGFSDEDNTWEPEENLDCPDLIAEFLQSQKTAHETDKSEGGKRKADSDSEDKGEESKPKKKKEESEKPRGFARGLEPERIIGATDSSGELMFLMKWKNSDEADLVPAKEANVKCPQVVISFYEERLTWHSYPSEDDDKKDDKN
M-phase phosphoprotein 8 (Homo sapiens), sequence (Q99549 whole entry, looked up): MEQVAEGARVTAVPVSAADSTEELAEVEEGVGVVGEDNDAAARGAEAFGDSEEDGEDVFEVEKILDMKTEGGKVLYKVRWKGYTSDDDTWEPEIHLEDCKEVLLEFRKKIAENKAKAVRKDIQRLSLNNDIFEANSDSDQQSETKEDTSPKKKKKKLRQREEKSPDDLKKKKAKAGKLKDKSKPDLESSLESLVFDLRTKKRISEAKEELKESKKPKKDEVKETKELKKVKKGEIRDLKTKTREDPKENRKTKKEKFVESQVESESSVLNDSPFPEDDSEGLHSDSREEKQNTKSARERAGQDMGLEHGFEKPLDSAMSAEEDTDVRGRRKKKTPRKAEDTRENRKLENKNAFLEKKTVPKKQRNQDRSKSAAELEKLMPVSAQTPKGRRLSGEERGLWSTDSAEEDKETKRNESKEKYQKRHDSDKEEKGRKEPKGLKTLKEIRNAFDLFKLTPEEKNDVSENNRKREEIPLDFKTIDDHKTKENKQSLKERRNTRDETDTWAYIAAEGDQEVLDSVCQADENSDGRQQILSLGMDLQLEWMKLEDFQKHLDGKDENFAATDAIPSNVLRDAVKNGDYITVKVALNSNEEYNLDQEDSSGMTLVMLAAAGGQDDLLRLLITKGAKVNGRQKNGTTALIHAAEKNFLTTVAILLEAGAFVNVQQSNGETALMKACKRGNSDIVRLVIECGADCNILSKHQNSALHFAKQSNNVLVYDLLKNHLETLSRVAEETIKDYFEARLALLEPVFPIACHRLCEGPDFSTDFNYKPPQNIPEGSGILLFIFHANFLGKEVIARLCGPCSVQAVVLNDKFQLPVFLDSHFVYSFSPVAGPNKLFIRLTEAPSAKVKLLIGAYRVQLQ
Beta-2 adrenergic receptor (Homo sapiens), sequence (P07550 whole entry, looked up): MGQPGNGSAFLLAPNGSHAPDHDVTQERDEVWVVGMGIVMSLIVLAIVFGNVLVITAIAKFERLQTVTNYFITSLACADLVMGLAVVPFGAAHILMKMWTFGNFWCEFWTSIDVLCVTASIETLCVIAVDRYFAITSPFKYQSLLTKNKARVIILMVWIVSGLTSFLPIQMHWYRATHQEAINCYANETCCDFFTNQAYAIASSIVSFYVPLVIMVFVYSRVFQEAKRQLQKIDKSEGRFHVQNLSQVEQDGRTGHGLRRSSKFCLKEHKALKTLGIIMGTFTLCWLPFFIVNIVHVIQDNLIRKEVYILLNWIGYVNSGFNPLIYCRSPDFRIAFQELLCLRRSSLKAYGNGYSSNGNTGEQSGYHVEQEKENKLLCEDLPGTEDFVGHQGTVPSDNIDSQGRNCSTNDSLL
DNA polymerase III PolC-type (Bacillus subtilis (strain 168)), sequence (P13267 whole entry, looked up): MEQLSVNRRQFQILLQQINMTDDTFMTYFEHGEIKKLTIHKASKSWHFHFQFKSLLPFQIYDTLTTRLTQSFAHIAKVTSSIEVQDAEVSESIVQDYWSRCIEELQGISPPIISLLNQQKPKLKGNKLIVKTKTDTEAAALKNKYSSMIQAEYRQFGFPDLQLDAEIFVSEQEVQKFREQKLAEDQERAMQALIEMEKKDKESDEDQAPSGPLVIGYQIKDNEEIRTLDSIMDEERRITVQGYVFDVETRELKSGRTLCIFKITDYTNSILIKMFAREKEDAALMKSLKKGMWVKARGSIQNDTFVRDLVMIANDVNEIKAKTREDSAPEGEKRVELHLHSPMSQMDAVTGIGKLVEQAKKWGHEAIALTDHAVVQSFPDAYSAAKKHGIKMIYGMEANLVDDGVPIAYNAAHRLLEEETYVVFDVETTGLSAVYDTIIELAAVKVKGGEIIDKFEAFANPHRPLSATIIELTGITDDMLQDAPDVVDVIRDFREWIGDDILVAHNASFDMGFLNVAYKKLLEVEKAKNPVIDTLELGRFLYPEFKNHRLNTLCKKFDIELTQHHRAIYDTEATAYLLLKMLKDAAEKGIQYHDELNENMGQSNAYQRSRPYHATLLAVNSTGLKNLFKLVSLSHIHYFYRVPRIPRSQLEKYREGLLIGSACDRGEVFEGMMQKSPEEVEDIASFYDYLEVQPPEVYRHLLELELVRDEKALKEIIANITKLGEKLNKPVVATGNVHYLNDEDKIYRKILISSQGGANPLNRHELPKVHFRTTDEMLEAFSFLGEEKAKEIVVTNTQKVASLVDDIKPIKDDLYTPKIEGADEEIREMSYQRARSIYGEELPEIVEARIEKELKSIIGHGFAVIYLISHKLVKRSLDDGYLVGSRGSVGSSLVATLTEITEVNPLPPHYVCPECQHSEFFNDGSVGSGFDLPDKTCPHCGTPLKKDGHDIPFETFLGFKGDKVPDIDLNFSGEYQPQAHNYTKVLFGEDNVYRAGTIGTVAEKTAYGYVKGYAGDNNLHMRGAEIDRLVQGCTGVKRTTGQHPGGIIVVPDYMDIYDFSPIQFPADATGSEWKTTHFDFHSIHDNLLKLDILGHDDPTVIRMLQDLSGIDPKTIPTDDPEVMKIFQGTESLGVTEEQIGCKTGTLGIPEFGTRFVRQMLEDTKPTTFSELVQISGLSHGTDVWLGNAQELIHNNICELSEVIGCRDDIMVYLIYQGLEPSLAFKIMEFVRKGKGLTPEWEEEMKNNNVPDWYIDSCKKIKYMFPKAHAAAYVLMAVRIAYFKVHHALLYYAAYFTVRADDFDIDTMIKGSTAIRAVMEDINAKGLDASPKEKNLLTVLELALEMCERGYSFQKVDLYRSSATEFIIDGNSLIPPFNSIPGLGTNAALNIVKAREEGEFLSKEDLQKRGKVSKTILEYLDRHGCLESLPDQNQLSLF
Tumor susceptibility gene 101 protein (Homo sapiens), sequence (Q99816 whole entry, looked up, the tested form may be a part): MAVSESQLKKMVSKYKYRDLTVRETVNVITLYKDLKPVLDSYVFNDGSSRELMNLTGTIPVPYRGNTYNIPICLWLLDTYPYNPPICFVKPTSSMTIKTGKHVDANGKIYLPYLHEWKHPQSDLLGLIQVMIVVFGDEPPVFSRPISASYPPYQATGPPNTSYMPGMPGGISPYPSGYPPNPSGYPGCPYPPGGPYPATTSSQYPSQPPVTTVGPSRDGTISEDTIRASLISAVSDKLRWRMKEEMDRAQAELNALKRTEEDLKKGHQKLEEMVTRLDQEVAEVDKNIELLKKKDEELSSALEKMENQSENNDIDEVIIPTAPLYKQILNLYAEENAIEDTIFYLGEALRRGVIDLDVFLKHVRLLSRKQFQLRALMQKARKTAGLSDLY
Methanococcus maripaludis chaperonin (MmCpn), sequence (Q6LX38 1-543): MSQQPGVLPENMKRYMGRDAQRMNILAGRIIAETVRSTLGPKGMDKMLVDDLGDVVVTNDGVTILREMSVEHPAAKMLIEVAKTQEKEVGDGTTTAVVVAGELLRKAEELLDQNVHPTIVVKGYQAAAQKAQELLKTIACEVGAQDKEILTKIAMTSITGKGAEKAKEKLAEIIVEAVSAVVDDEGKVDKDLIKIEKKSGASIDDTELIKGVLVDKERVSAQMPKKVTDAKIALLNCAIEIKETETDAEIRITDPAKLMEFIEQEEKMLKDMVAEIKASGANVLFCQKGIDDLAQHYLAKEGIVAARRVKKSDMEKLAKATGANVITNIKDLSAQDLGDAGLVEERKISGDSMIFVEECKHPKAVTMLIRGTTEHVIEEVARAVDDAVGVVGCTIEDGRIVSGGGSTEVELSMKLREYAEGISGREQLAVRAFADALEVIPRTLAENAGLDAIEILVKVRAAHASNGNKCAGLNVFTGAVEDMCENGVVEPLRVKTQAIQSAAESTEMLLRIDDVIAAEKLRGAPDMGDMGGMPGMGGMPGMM
Flap endonuclease 1 (Homo sapiens), sequence (P39748 whole entry, looked up): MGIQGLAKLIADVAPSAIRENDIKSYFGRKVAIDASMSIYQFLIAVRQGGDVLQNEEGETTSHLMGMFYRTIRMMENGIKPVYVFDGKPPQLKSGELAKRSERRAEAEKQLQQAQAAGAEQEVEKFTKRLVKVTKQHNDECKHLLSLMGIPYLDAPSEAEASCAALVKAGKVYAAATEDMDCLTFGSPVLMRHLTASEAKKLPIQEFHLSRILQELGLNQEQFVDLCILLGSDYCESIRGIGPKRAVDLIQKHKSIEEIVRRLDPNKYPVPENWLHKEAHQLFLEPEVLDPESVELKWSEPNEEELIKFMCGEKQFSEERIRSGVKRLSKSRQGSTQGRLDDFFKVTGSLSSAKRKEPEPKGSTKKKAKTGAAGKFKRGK

`CNCCNS(=O)(=O)c1cccc2cnccc12`: the compound was called inactive in assay [1], in [8], in [9], in assay [13] and in assay [18]. Moreover, the Potency result in assay [2], in assay [3], in [4], in [5], in assay [6] and in assay [7] was “inactive” in each case. The Potency result in assay [10], in [11], in assay [12], in [14], in assay [15] and in assay [16] was “inactive” each time. Further, the Potency result in assay [17] is “inactive”.

For `C[N+](C)(C)CC=O`, the outcome in assay [1], in assay [8], in assay [19], in [9] and in [18] was inactive. Also, the Potency result in assay [2], in [3], in assay [4], in assay [5], in assay [6] and in assay [7] was “inactive” each time. Further, the Potency entry in assay [11], in assay [12], in assay [14], in assay [15], in assay [16] and in assay [17] was “inactive” in each case.

`O=C(O)C1=CCCNC1`: the compound was called inactive in assay [1], in assay [8], in assay [19], in [9], in assay [13] and in assay [18]. Moreover, the Potency result in assay [2], in [3], in assay [4], in [5], in [6] and in [7] was “inactive” in each case. Further, the Potency result in assay [11], in assay [14], in assay [15] and in [16] was “inactive” throughout.

`N=C(N)SCCc1cnc[nH]1`: the compound was called inactive in [1], in assay [8], in assay [19], in assay [13] and in assay [18]. For the same compound, the Potency result in assay [2], in assay [3], in assay [4], in [5], in assay [6] and in assay [7] was “inactive” in each case. The Potency result in assay [10], in assay [11], in assay [12], in [14], in [15] and in assay [16] was “inactive” each time.

On to `CCCn1c(=O)c2c(ncn2C)n(CCC)c1=O`, for which the call in [1], in assay [8], in [19], in assay [13] and in assay [18] was inactive. Moreover, the Potency result in assay [2], in assay [3], in assay [4], in assay [5], in assay [6] and in assay [7] was “inactive” in each case. Further, the Potency result in assay [11], in assay [12], in [14], in assay [15] and in assay [16] was “inactive” in each case.

Turning to `CCN1C(=O)C=CC1=O`, the call in [1], in assay [8], in assay [19], in [13] and in assay [18] was inactive. For the same compound, the Potency result in assay [2], in [3], in assay [4], in assay [6], in assay [7] and in assay [14] was “inactive” in each case. The Potency entry in assay [15] and in assay [16] was “inactive” in each case. In assay [5], the Potency is 20 µM (active).

In the case of `NC(N)=NC(N)=Nc1ccccc1`, the compound was called inactive in assay [1], in assay [8], in assay [19], in assay [13] and in assay [18]. In addition, the Potency entry in assay [2], in assay [3], in assay [4], in assay [5], in assay [6] and in [7] was “inactive” throughout. In addition, the Potency entry in [11], in assay [14], in [15], in assay [16] and in assay [17] was “inactive” throughout.
